According to PubChem BioAssay (NCATS):
Records with an inconclusive call do not appear. Where a call stands in place of a potency, no number is given. A number with no mark means an inactive call. Activity calls are given as the source filed them. The call rests on the fitted dose curve; in most records, active means well fitted curve in the direction sought with a large enough effect; inconclusive means small, poorly fitted or top-dose-only effect, or another doubt; inactive means no such curve, though single readings can be large; an effect the other way counts as inactive or inconclusive.

Experiments:
[1] = Primary qHTS for inhibitors of nuclear receptor binding SET domain protein 2 (NSD2) in an isogenic RCH-ACV NSD2 p.E1099K mutant (9B) (AID 1645876)
[2] = Primary qHTS for inhibitors of nuclear receptor binding SET domain protein 2 (NSD2) in an RCH-ACV wild type WT cells (2C) (AID 1645877)
Further: nearly all actives have a fitted effect of over 70% in size.

SMILES: NC(=O)[C@H]1CCCCc2c1[nH]c1ccc(Cl)cc21
- Potency [1]: inactive
- Potency [2]: inactive

SMILES: COC(=O)C1(Cc2ccc(O)cc2)OC(=O)C(OC)=C1c1ccc(O)cc1 (centres undefined)
- Potency [1]: inactive
- Potency [2]: inactive

SMILES: C[C@@H]1C(=O)O[C@H]2[C@H]1CC[C@@]1(C)C(=O)C=C[C@](C)(O)[C@H]21
- Potency [1]: inactive
- Potency [2]: inactive

SMILES: COc1cc([C@H]2OC[C@]3(OC(C)=O)[C@@H](c4ccc(O[C@@H]5O[C@H](CO)[C@@H](O)[C@H](O)[C@H]5O)c(OC)c4)OC[C@H]23)ccc1O
- Potency [1]: inactive
- Potency [2]: inactive

SMILES: CC(/C=C/[C@]1(O)[C@@]2(C)CO[C@@]1(C)C[C@@H](O)C2)=C\C(=O)O[C@@H]1O[C@H](CO)[C@@H](O)[C@H](O)[C@H]1O
- Potency [1]: inactive
- Potency [2]: inactive

SMILES: C=C1CC2[C@]3(C)C(=C(O)C(=O)[C@@]2(C)[C@]2(C(=O)OC)C(=O)C(C)OC(=O)[C@@]12C)C(C)(C)C(=O)CC3O (some centres undefined)
- Potency [1]: inactive
- Potency [2]: inactive

SMILES: COC1=CC(=O)C[C@@H](C)[C@]12Oc1cc(OC)cc(OC)c1C2=O
- Potency [1]: inactive
- Potency [2]: inactive

SMILES: CN1C(=O)N[C@@H](Cc2c[nH]c3c(Cl)cccc23)C1=O
- Potency [1]: inactive
- Potency [2]: inactive

SMILES: COC(=O)CC[C@@H](C)[C@H]1CC[C@H]2[C@@H]3CC(=O)[C@H]4C[C@H](OC(C)=O)CC[C@]4(C)[C@H]3CC[C@]12C
- Potency [1]: inactive
- Potency [2]: inactive

SMILES: CC1(CO)CC[C@]2(C(=O)O[C@@H]3O[C@H](CO)[C@@H](O)[C@H](O)[C@H]3O)CC[C@]3(C)C(=CCC4[C@@]5(C)CC[C@H](O[C@@H]6O[C@H](C(=O)O)[C@@H](O)[C@H](O)[C@H]6O)C(C)(C)C5CC[C@]43C)C2C1 (some centres undefined)
- outcome [1]: inactive [at 9.23 µM]
- outcome [2]: inactive [at 9.23 µM]

SMILES: COc1cc(C)c(C(=O)O[C@H]2[C@@H](O)[C@H](n3ccc(=O)[nH]c3=O)O[C@@H]2CO)c(OC)c1
- Potency [1]: inactive
- Potency [2]: inactive

SMILES: CC(=O)O[C@@H]1C[C@]2(C)[C@@]3(CCC4[C@@]5(C)CC[C@H](O[C@@H]6O[C@H](C(=O)O)[C@@H](O)[C@H](O[C@@H]7O[C@H](CO)[C@H](O)[C@H](O)[C@H]7O[C@@H]7O[C@@H](C)[C@H](O)[C@@H](O)[C@H]7O[C@@H]7OC[C@](O)(CO)[C@H]7O)[C@H]6O[C@@H]6O[C@H](CO)[C@H](O)[C@H](O)[C@H]6O)C(C)(C)C5CC[C@]42C)O[C@@H](O)[C@]12C3CC(C)(C)[C@@H](OC(=O)/C=C/c1ccc(O)c(O)c1)[C@@H]2OC(=O)/C=C/c1ccccc1 (some centres undefined)
- activity change, negative = viability loss [1]: -5.24% [at 9.23 µM]
- activity change, negative = cell killing [2]: -4.25% [at 9.23 µM]

SMILES: C[C@@H]1O[C@@H](O[C@H]2[C@H](O[C@H]3CO[C@@H](O[C@H]4CC[C@@]5(C)C(CC[C@]6(C)C5CC[C@]57OC[C@@]8(CC[C@](C)(CO)CC85)[C@H](O)C[C@]76C)C4(C)C)[C@H](O[C@@H]4O[C@H](CO)[C@@H](O)[C@H](O)[C@H]4O)[C@H]3O)O[C@H](CO)[C@@H](O)[C@@H]2O)[C@H](O)[C@H](O)[C@H]1O (some centres undefined)
- outcome [1]: inactive [at 9.23 µM]
- outcome [2]: inactive [at 9.23 µM]

SMILES: CC1(C)CC2C3=CCC4C5(C)CCC(OC6OC(CO)C(O)C(OC7OC(CO)C(O)C(OC8OC(CO)C(O)C(OC9OC(COC%10OC(CO)C(O)C(O)C%10O)C(O)C(O)C9O)C8O)C7O)C6O)C(C)(C)C5CCC4(C)C3(C)CCC2(C(=O)O)CC1O (centres undefined)
- outcome [1]: inactive [at 9.23 µM]
- activity change, negative = cell killing [2]: 4.6% [at 9.23 µM]

SMILES: COc1cc(C2c3cc(O)c(OC)cc3CC(CO)C2CO)ccc1O (centres undefined)
- Potency [1]: inactive
- Potency [2]: inactive

SMILES: CC(O)(CC(=O)O)CC(=O)O[C@@H]1[C@@H](O)[C@H](OCCc2ccccc2)O[C@H](CO)[C@H]1O (some centres undefined)
- Potency [1]: inactive
- Potency [2]: inactive

SMILES: CC(=O)N[C@H]1CCN(c2ccc(C3=NOC(CN[S+](=O)([O-])C(C)C)C3)cc2F)C1 (some centres undefined)
- Potency [1]: inactive
- Potency [2]: inactive

SMILES: CCC[C@@H]1C[C@@H](C(=O)N[C@@H]([C@H]2O[C@H](SC)[C@H](O)[C@@H](O)[C@@H]2O)[C@@H](C)O)N(C)C1
- Potency [1]: inactive
- Potency [2]: inactive

SMILES: OCCc1ccc(O[C@@H]2O[C@H](CO)[C@@H](O)[C@H](O)[C@H]2O)c(O)c1
- Potency [1]: inactive
- Potency [2]: inactive

SMILES: O=C(O[C@H]1[C@@H]2C=CO[C@@H](O[C@@H]3O[C@H](CO)[C@@H](O)[C@H](O)[C@H]3O)[C@@H]2[C@@]2(CO)O[C@@H]12)c1ccc(O)c(O)c1
- Potency [1]: inactive
- Potency [2]: inactive

SMILES: CC(=O)O[C@H](C[C@@H](C)[C@H]1C(=O)[C@H](O)[C@@]2(C)[C@@H]3CCC4C(C)(C)[C@@H](O[C@@H]5OC[C@H](O)[C@H](O)[C@H]5O)CC[C@@]45C[C@@]35CC[C@]12C)[C@@H]1OC1(C)C (some centres undefined)
- Potency [1]: inactive
- Potency [2]: inactive

SMILES: C=C1CCC2C(OC(=O)C2(O)COC(C)=O)C2C(=C)C(O)CC12 (centres undefined)
- Potency [1]: inactive
- Potency [2]: inactive
